PNC inhibitor: blocks assembly of the perinucleolar compartment; PC3M PTB-GFP, PNC prevalence imaging, 16 h; stronger effect = lower value; activity change (PNC), negative = inhibition, % at 10 µM; 140,000 tested, 3.1% active;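 active = readout at or below -70, meaning at least 70% loss of cells showing the perinucleolar compartment, a nuclear body marking cancer cells; inconclusive = readout between -30 and a set limit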;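 also: plate controls were DMSO wells for no effect and camptothecin positive control wells for full effect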
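Read-out is percentage of cells bearing a perinucleolar compartment, from automated 20x imaging of fixed, Hoechst-stained PC3M PTB-GFP cells. Cells were seeded 4 h, then exposed 16 h to compound (23 nl of library stock) in duplicate plates.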
ALDH1A1 block: inhibitors of human aldehyde dehydrogenase 1A1 | 220,000 tested, 7.3% active | Potency, µM (highest dose often 75.3 µM), inactives show at the highest dose activity, negative = inhibition, hits mostly inhibitors | Purified ALDH1A1, NADH fluorescence, propionaldehyde substrate;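 also: potency is read from the fitted curve at half-maximal effect; plate controls were no enzyme wells and a reference inhibitor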
Target sequence (P00352 whole entry, looked up): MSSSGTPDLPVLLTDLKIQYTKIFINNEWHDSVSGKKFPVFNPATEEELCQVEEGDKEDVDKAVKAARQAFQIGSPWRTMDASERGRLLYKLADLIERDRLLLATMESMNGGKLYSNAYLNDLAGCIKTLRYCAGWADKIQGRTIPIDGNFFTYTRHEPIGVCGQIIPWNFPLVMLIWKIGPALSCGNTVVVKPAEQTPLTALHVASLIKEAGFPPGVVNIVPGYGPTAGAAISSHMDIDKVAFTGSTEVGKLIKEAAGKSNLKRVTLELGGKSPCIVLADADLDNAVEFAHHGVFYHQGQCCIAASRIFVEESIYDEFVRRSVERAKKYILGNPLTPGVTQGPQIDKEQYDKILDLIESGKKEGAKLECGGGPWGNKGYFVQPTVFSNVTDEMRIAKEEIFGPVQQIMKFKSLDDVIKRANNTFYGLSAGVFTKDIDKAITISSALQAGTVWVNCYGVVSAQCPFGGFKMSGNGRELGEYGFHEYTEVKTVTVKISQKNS
HPGD block: HPGD (human) dehydrogenase inhibition; P15428; Potency, µM, inactives show at the top dose activity change, negative = inhibition, most hits filed as inhibitors; purified HPGD, NADH fluorescence kinetic, PGE2 substrate; AID 894; 150,000 tested, 4.3% active; also: potency is read from the fitted curve at half-maximal effect
Target sequence (P15428 whole entry, looked up): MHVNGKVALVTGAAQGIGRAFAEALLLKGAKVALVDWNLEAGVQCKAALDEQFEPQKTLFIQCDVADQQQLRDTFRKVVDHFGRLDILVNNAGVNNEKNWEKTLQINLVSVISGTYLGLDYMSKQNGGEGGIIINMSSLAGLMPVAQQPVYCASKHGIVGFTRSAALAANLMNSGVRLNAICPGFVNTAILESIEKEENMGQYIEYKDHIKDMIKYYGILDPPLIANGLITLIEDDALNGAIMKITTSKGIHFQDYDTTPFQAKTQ
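20 nM HPGD preincubated 15 min at room temperature with compound in 50 mM Tris-HCl pH 8, 0.01% Tween 20. Started with 1 mM NAD+ and 30 uM prostaglandin E2; NADH fluorescence (360/450 nm) read 5 times over 30-s intervals, last minus first.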
LMNA splice mod: modulators of lamin A splicing; HeLa LMNA splicing GFP/RFP minigene ratio, 48 h; Potency, µM (doses to about 46.1 µM), inactives show at the highest dose ratio change, negative = inhibition, usual class: inhibitors; 200,000 tested, 0.01% active; active = well fitted inhibition curve with a large enough effect in the signal ratio, with a control signal flat, not every such curve was filed as active; inconclusive = small, poorly fitted or top-dose-only effect, or effect the other way, or a change in a side signal; the % refers to the signal ratio; also: potency is read from the fitted curve at half-maximal effect
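S3 HeLa cells stably expressing lamin A-EGFP splicing minigene plus DsRed2, 600 cells/well, 48 h compound exposure at 37C. Laser-scanning cytometry; analysed as GFP (500-530 nm)/RFP (575-640 nm) total intensity ratio; 0.5% DMSO vehicle.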
ALOX12 inhib: inhibitors of human 12-lipoxygenase (ALOX12); AID 1452; Potency, µM (doses to about 57.1 µM), without a hit: at the highest dose activity change, negative = inhibition, actives largely listed as inhibitors; purified 12-hLO, xylenol orange hydroperoxide absorbance; 150,000 tested, 0.12% active; active = well fitted inhibition curve with a large enough effect; inconclusive = small, poorly fitted or top-dose-only effect; also: potency is read from the fitted curve at half-maximal effect; nearly all actives have a fitted effect of over 55% in size
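Purified human 12hLO (150 nM final) was preincubated with compounds for 15 min at room temperature in 25 mM Hepes pH 7.0, 0.01% Triton X-100, then reacted with 40 uM arachidonic acid for 30 min. Hydroperoxide was detected with ferrous iron/xylenol orange.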
* hit, by the source's call; i = inactive; ? = inconclusive; · = no result given; [ ] = another dose, or the depositor's remark. An excerpt weighted towards active compounds, which were near 10% of everything screened. Unless noted, calls follow the shape of the dose curve; as a rule, active = well fitted inhibition curve with a large enough effect (not every such curve was filed as active); inconclusive = small, poorly fitted or top-dose-only effect, or another doubt; inactive = no such curve, though single readings can be large or run the other way. Unless noted, % is scaled to controls: 0 for no effect and ±100 for the full control effect.

SMILES	PNC inhibitor	ALDH1A1 block	HPGD block	LMNA splice mod	ALOX12 inhib
COc1ccc(CCNC(=O)Cn2c(=O)n(-c3cc(F)ccc3F)c(=O)c3sccc32)cc1OC	·	1µM*	·	·	·
COc1cc(NC(=O)C2CCCN(S(=O)(=O)c3cccc4nsnc34)C2)cc(OC)c1 (centres undefined)	11	-3%	-17%	?	-7%
O=C(COc1cc(=O)n2c(n1)SCCC2)c1ccccc1	-4	14µM*	16µM*	10%	-2%
COc1cccc(CNC(=O)CCS(=O)(=O)c2cccc3nonc23)c1	33	?	-4%	-1%	1%
CC(C)(C)C(=O)Nc1cccc(C(=O)OCc2cc(=O)n3nc(C4CC4)sc3n2)c1	·	·	·	-20%[46 µM]	·
CSc1nsc(/C=C/Nc2ccc(C)cc2)c1C#N	-11	7.5µM*	14µM*	?	-30%
O=C(CN1CCC(NC(=O)c2ccccc2F)CC1)Nc1ccc2c(c1)OCCO2	·	13µM*	·	·	·
O=C(Cn1c2[n+](c3ccc(C(F)(F)F)cc31)CCCCC2)Nc1ccc(Br)cc1	·	2%	·	·	·
CCOc1ccc(Cl)cc1/C=N/O	-21	7%	11µM*	11%	-10%
Cc1ccc(OC(=O)C23CC4CC(CC(C4)C2)C3)c(C)n1	66	-1%	-18%	-6%	-1%
CSc1nc(N)nc(SC2C=CCCC2)c1C#N (centres undefined)	12	13µM*	-19%	11%	-6%
C[C@H]1CC2[C@@H]3CCC4=CC(=O)C=C[C@]4(C)[C@@]3(F)[C@@H](O)C[C@]2(C)[C@@]1(O)C(=O)CO (some centres undefined)	·	-2%	-10%	-3%	·
O=C(NNc1nc2cc3c(cc2s1)OCO3)c1ccc(F)cc1	-119*	?	25µM*	2%	-11%
O=C(NCCCO)c1ccc2nc(-c3ccco3)c(-c3ccco3)nc2c1	·	?	·	3%[46 µM]	·
O=C(N/N=C/c1cccc([N+](=O)[O-])c1)c1ccc2nc[nH]c2c1	?	11µM*	-23%	2%	5%
CC(NC(=O)/C(C#N)=C/c1ccc(Cl)c([N+](=O)[O-])c1)c1ccccc1 (centres undefined)	-100*	6%	3%	?	-25%
O=C(CSc1nc2ccccc2c(=O)[nH]1)N1CCOCC1	18	8%	-11%	-8%	-2%
CCC(=O)Nc1ccc(F)c(Cl)c1	-106*	4%	1%	12%	2%
Cc1ccc(CNC(=O)C(=O)NCC(c2ccco2)S(=O)(=O)c2ccc(C)cc2)cc1 (centres undefined)	·	·	·	-1%[46 µM]	·
COc1ccccc1Cn1c(SCC(N)=O)nc2c(oc3ccccc32)c1=O	·	1.3µM*	·	·	·
CCOC(=O)N1CCN(C(=O)c2cnn3c(C)c(Cc4ccc(C)cc4)c(C)nc23)CC1	-7	25µM*	·	2%	-8%
COc1cc(C2C(C(=O)OC(C)C)=C(C)Nc3[nH]c(=O)[nH]c(=O)c32)ccc1O (centres undefined)	41	0%	-2%	3%	-2%
COCCN(C(=O)CCc1ccccc1OC)c1nnc(-c2cccnc2)s1	·	4%	·	12%[46 µM]	·
CCNc1ncc2nc(-c3cccc(C#N)c3)c(=O)n(Cc3cccc(OC)c3)c2n1	·	11%	·	2%	·
c1csc(-c2nn3c(Cn4nnc5ccccc54)nnc3s2)c1	15	i	?	-8%	2%
SMILES	PNC inhibitor	ALDH1A1 block	HPGD block	LMNA splice mod	ALOX12 inhib
Cc1ccc(C(=O)Nc2ccccc2N2CCOCC2)c(C)c1	·	13%	-7%	·	0%
NNC(=O)c1cccc(COc2ccccc2Br)c1	30	3.5µM*	-4%	?	-4%
Cc1ccc(S(=O)(=O)NCC2CCC(C(=O)NCc3ccc4c(c3)OCO4)CC2)cc1 (centres undefined)	1	7.1µM*	-11%	3%	-3%
Cc1ccc(NC(=O)CCNS(=O)(=O)c2cccc3nonc23)cc1	24	?	-1%	-2%	-6%
CC1=C(C(=O)Nc2ccccc2Cl)C(c2cccc(O)c2)n2ncnc2N1 (centres undefined)	·	·	·	-3%[46 µM]	·
Cc1ccc(NN2C(=O)C=CC2=O)cc1	-112*	0%	-5%	-7%	-1%
O=C(COc1ccc(S(=O)(=O)N2CCOCC2)cc1)Nc1ccc2c(c1)OCCO2	1	?	-6%	-4%	-4%
O=C1C(=O)N(Cc2ccccc2)C(=O)N1CCOc1ccccc1	·	6%	·	·	·
Cc1ccc(/C(=N/Nc2nc3ccccc3s2)C2=C(O)c3ccccc3C2=O)cc1	·	-2%	·	·	·
O=C(Cc1ccccc1)NCCc1cccc(Cl)c1	-26	?	10µM*	-1%	5%
C=CC1=C2C=C(C3CC3)N(Cc3ccc4c(c3)OCO4)C=C2C(=O)C(C)(OC(=O)c2ccco2)C1=O (centres undefined)	·	-1%[13.5 µM]	-8%	?	-3%[11.4 µM]
CC(=O)O[C@@]1(C(C)=O)CCC2C3CC(C)C4=CC(=O)CC[C@@]4(C)C3CC[C@]21C (some centres undefined)	·	4%	4%	?	-2%
O=C(O)CSc1nc(-c2ccc(Cl)cc2)nc2c1oc1ccccc12	-87*	?	16µM*	?	7%
Cc1cc(C)c2nc(NC(=O)c3ccc4c(=O)n5c(nc4c3)CCCCC5)sc2c1	-18	?	-15%	?	7%
CCOC(=O)c1c(NC(=O)Nc2ccc(Cl)cc2)sc(C)c1C	112	?	?	5%[0.0737 µM]	4%
Clc1cccc(-n2ncc3c(Nc4ccc5c(c4)OCCO5)ncnc32)c1	·	·	·	-15%[46 µM]	·
O=C(O)c1cccc(Cn2c(Cl)c(/C=N/Nc3ccccc3)sc2=O)c1	·	22µM*	·	·	·
Cc1cc(C(=O)OCC(=O)c2ccc(Cl)c([N+](=O)[O-])c2)c2cccc(C)c2n1	18	13µM*	-18%	-9%	2%
CCN(CC)CCN1C(=O)C(O)=C(C(=O)c2cccs2)C1c1ccc(C)o1 (centres undefined)	?	22µM*	-9%	-3%	-8%
COc1cc(OC)cc(-n2nnnc2SCC(=O)N2CCCC2)c1	?	2%	-13%	-8%	1%
CCOc1ccc(C(=O)Nc2nnc(S(=O)(=O)Nc3ccccc3)s2)cc1	·	·	·	21%[46 µM]	·
COCC(=O)N1CCC2(CCCN(c3ccccn3)C2)CC1	·	?	?	·	4%
O=c1[nH][nH]c2c(N=Cc3ccccc3O)ccc(F)c12	·	8.9µM*	·	9%[46 µM]	·
COc1cccc(Cn2c(=O)c(-c3ccc(Cl)cc3)nc3cnc(N(C)C)nc32)c1	·	?	-20%	·	1%
Cc1cc(N/N=C/c2cccc(Cl)c2)nc(NCc2ccccc2)n1	17	-1%	-11%	?	-5%
Cn1c(SCc2nnc3n2CCCCC3)nc2ccccc21	-29	8%	25µM*	4%	-2%
Cn1cccc1C(=O)N1CCC2(CCCN(C(=O)Nc3cccc(C#N)c3)C2)CC1	·	4%	-2%	·	0%

Compound activity: PubChem BioAssay, National Center for Advancing Translational Sciences (NCATS)
